Marburg entry inh – blocks Marburg virus binding to or entry into cells; Marburg virus pseudotyped entry inhibition, cell reporter; Potency, µM (series often up to 37.8 µM), most hits filed as inhibitors; 300,000 tested, 1.8% active; AID 540276; calls by dose curve; tested in HEK293 cells
SARS PLP yeast – blocks SARS-CoV papain-like protease in a yeast assay | S. cerevisiae expressing SARS-CoV PLpro, growth rescue | Potency, µM (top dose mostly 32.9 µM), usual class: activators | AID 485353 | 330,000 tested, 0.19% active; calls by dose curve; note: nearly all actives have a fitted effect of over 55% in size
HCV inhibitor – blocks hepatitis C virus; Huh7.5.1 HCVcc-Cre infection, luciferase reporter, 44 h; Potency, µM (titrated, usually from 41.8 µM), usual class: inhibitors; AID 651820; 340,000 tested, 3.4% active; active = well fitted inhibition curve with a large enough effect; inconclusive = small, poorly fitted or top-dose-only effect, or another doubt; inactive = no such curve, though single readings can be large or run the other way
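Antiviral activity was scored by luciferase reporter output from cells infected with HCVcc-Cre (~0.5 moi) in presence of compound, 44 h infection period, cells seeded 1,000/well 4 h prior.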
FMDV inh – blocks foot and mouth disease virus | Potency, µM (doses to about 57.9 µM), most hits filed as inhibitors | 410,000 tested, 1.2% active | FMDV antiviral cell-based qHTS | AID 1159524; calls by dose curve; tested in HEK293T cells; note: read-out not given here; nearly all actives have a fitted effect of over 45% in size
Lassa entry inh – inhibitors of Lassa virus binding or cell entry. Lassa virus pseudotype entry inhibition, cell reporter. Potency, µM (top dose mostly 37.9 µM), hits mostly inhibitors. 300,000 tested, 1.2% active. AID 540256; calls by dose curve; tested in HEK293 cells; note: nearly all actives have a fitted effect of over 50% in size
HCMV inh – blocks human cytomegalovirus replication; HFF cells, HCMV-luciferase reporter, 72 h; active compounds read low; activity change, negative = inhibition, % at 57.5 µM; 410,000 tested, 4.5% active; in the data active = activity change below about -60%; inconclusive = no clear call, values can overlap the other calls; inactive = above about -39%
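Two compound doses tested in HFFs infected with HCMV-luciferase, MOI 1 PFU/cell, 72 h at 37C. Lysate luminescence read with OneGlo; data normalized against buffer-only and 10uM Salinomycin inhibitor controls.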
Each line names hits and unclear results; the compound was inactive in the other large screens. The list is not random: actives were taken first. Their share in the collection is about 8%.

CCCCCCN1C[C@H](n2cc(COC(=O)c3ccccc3)nn2)[C@@H](O)C[C@@H]1c1ccccc1	none (no result: Marburg entry inh, SARS PLP yeast, HCV inhibitor, Lassa entry inh)
CC1(C)CC2(CC(c3ccccc3F)c3cc(Cl)c(O)cc3O2)NC(=S)N1 (centres undefined)	Marburg entry inh inconclusive, HCV inhibitor inconclusive, FMDV inh inconclusive, Lassa entry inh inconclusive, HCMV inh inconclusive
O=C(O)c1cc(O)c2c(c1)[C@H]([C@H]1c3cc(C(=O)O)cc(O)c3C(=O)c3c(O[C@@H]4O[C@H](CO)[C@@H](O)[C@H](O)[C@H]4O)cccc31)c1cccc(O[C@@H]3O[C@H](CO)[C@@H](O)[C@H](O)[C@H]3O)c1C2=O	none (no result: Marburg entry inh, SARS PLP yeast, HCV inhibitor, Lassa entry inh, HCMV inh)
CCCn1c(=O)c(C(=O)NCCc2ccc(OC)cc2)c(O)c2ccccc21	HCV inhibitor 12.6µM (no result: Marburg entry inh, Lassa entry inh)
CCOc1ccc(CCNC(=O)c2cc3ccccn3n2)cc1OCC	HCV inhibitor 13µM, FMDV inh inconclusive (no result: Marburg entry inh, Lassa entry inh)
CCOC(=O)C1CCN(C(=O)c2nn(-c3ccc(C)cc3)c(=O)n(C)c2=O)CC1	Lassa entry inh inconclusive (no result: Marburg entry inh, SARS PLP yeast, HCV inhibitor)
C[C@H]1CN([C@@H](C)CO)S(=O)(=O)c2ccc(Br)cc2O[C@H]1CN(C)Cc1ccccc1	FMDV inh inconclusive (no result: Marburg entry inh, SARS PLP yeast, HCV inhibitor, Lassa entry inh)
CCOC(=O)c1c(N)sc(C(=O)Nc2ccccc2)c1C	HCV inhibitor 11.2µM (no result: Marburg entry inh, Lassa entry inh)
CCCSc1ccccc1C(=O)N1CCN(C(=O)c2ccco2)CC1	Lassa entry inh inconclusive, HCMV inh -101
Cc1ccc(S(=O)(=O)N(C)c2ccc(C(=O)N3CCCCC3)cc2)cc1	HCV inhibitor inconclusive
COc1ccc(-c2cn3nc4c(nc3n2)CCCC4)cc1	Marburg entry inh 5.6µM, Lassa entry inh inconclusive
Cc1ccc(Cl)cc1N1CCN(C(=O)c2ccc3c(c2)CCN3S(=O)(=O)c2ccccc2)CC1	Marburg entry inh inconclusive, Lassa entry inh inconclusive (no result: SARS PLP yeast, HCV inhibitor)
O=C(NCc1ccco1)c1cc2cc3ccc(Cl)cc3nc2o1	Marburg entry inh inconclusive, HCV inhibitor inconclusive, Lassa entry inh 18µM
COc1ccc(-c2nc(SCC(=O)c3ccc(OC)c(Br)c3)n[nH]2)cc1	none (no result: SARS PLP yeast, HCV inhibitor)
CC(C)CN1C(=O)N(C)C(=O)C2N=CN=C21 (centres undefined)	none (no result: SARS PLP yeast, HCV inhibitor, FMDV inh, Lassa entry inh, HCMV inh)
COc1ccccc1NC(=O)N1CCN(c2cc(-c3ccccc3)nc3ncnn23)CC1	Marburg entry inh inconclusive, HCV inhibitor 10µM, FMDV inh 31.6µM, HCMV inh -95.4
CC(C)C[C@H]1CNC(=S)N1CC1CCCN1C[C@H](Cc1ccccc1)N1C[C@H](Cc2ccc(O)cc2)N(CC2CCCCCC2)C1=S (some centres undefined)	HCV inhibitor 6.3µM, FMDV inh inconclusive, HCMV inh -101 (no result: Marburg entry inh, SARS PLP yeast, Lassa entry inh)
CC(=O)C1=C(O)C(=O)N(Cc2ccccc2)C1c1ccc(F)cc1 (centres undefined)	HCMV inh -76.6 (no result: Marburg entry inh, Lassa entry inh)
O=C(Nc1ccc(F)c(Cl)c1)Nc1csc2ccccc12	Marburg entry inh inconclusive, HCV inhibitor inconclusive, Lassa entry inh inconclusive, HCMV inh -98.4
COc1ccc(OC)c(N2C(=O)CC(Cc3cc(C)cc(C)c3)C2=O)c1 (centres undefined)	HCV inhibitor 3.5µM, FMDV inh inconclusive
CCOc1ccc(C(=O)N(CC(=O)Nc2cccc(C)c2C)CC2CCCO2)cc1OC (centres undefined)	HCMV inh active
COc1cc(NC(=O)c2n[nH]c(=O)c3ccccc23)cc(OC)c1	none (no result: Marburg entry inh, Lassa entry inh)
O=S(=O)(NCCNC/C=C/c1ccc(Br)cc1)c1cccc2cnccc12	Marburg entry inh 10µM, FMDV inh inconclusive, Lassa entry inh inconclusive (no result: SARS PLP yeast, HCV inhibitor, HCMV inh)
COc1ccc(C(=O)/C(=C\N(C)C)n2nc(C)cc2C)cc1	Marburg entry inh inconclusive, Lassa entry inh inconclusive
N#Cc1ccccc1CN1C(=O)c2ccccc2Sc2ccc(C(=O)OCc3ccco3)cc21	none (no result: Marburg entry inh, SARS PLP yeast, HCV inhibitor)
Cc1ccc(NC(=O)CN(C)C(=O)COC(=O)c2ccc(NC(=O)CC#N)cc2)cc1	none
CCOC(=O)c1cnc2ccccc2c1Nc1ccc(C(=O)O)cc1	Marburg entry inh inconclusive
CN1CCN(NC(=S)Nc2ccc(Oc3ccccc3)cc2)CC1	Marburg entry inh inconclusive, HCV inhibitor inconclusive, FMDV inh inconclusive, HCMV inh -66.9
Nc1ncnc2c1[nH]c(=O)n2C1OC(CO)C(O)C1O (centres undefined)	none (no result: Marburg entry inh, SARS PLP yeast, HCV inhibitor, Lassa entry inh, HCMV inh)
CC(C)C[C@H]1CNC(=S)N1C[C@H]1CCCN1C[C@H](Cc1ccc(O)cc1)N1C[C@H](Cc2ccc(O)cc2)N(CC2CCCCCC2)C1=S	HCMV inh -83 (no result: Marburg entry inh, SARS PLP yeast, HCV inhibitor, Lassa entry inh)
C[C@H]1CN([C@@H](C)CO)S(=O)(=O)c2ccc(/C=C/c3ccccc3)cc2O[C@H]1CN(C)C(=O)NC1CCCCC1	HCMV inh -63 (no result: Marburg entry inh, SARS PLP yeast, HCV inhibitor, Lassa entry inh)
CCCS(=O)(=O)c1cnc(C2COc3ccccc3O2)nc1N (centres undefined)	FMDV inh 35µM, HCMV inh -88 (no result: Marburg entry inh, Lassa entry inh)
Fc1ccccc1CCNc1c2c(nc3ncnn13)CCCC2	Marburg entry inh 6.3µM, HCV inhibitor inconclusive, HCMV inh -77
O=C(/C=C/c1cccc(F)c1)NC1CCN(Cc2ccccc2)CC1	HCMV inh -63
CSc1ccccc1OCc1cc(C(=O)N2CCc3[nH]cnc3C2c2ccccn2)no1 (centres undefined)	Marburg entry inh inconclusive, HCMV inh -60
N#Cc1cc2cc3c(cc2nc1SCC(=O)N1CCOCC1)OCCO3	Marburg entry inh inconclusive, FMDV inh inconclusive, Lassa entry inh inconclusive, HCMV inh -61.1
c1ccc(C(c2nnnn2Cc2cccs2)N2CCN(C3CCCC3)CC2)cc1 (centres undefined)	Marburg entry inh inconclusive
Cc1cccc(CNC(=O)c2cnn(-c3nccc(-c4cccs4)n3)c2C2CC2)n1	none (no result: Marburg entry inh, SARS PLP yeast, HCV inhibitor, Lassa entry inh, HCMV inh)
CCOC(=O)N1CCC(Nc2ccc3nnc(-c4ccccc4)n3n2)CC1	HCV inhibitor 14.1µM, FMDV inh inconclusive (no result: Marburg entry inh, Lassa entry inh)
O=C(Nc1ccc(NC(=O)C2CCCCC2)nc1)c1ccccn1	Marburg entry inh inconclusive, Lassa entry inh inconclusive
CCN(C(=O)CSc1ncc(S(=O)(=O)c2ccc(C)c(Cl)c2)c(=O)[nH]1)c1cccc(C)c1	none (no result: Marburg entry inh, SARS PLP yeast, HCV inhibitor)
COc1cccc(C(=O)N/N=C(/CCC(=O)O)c2ccccc2)c1	Marburg entry inh inconclusive
COc1ccc(Cl)cc1NC(=O)Cn1nc(Cc2ccncc2)c2ccccc2c1=O	Marburg entry inh inconclusive, HCMV inh inconclusive (no result: SARS PLP yeast, HCV inhibitor)
CN(C)c1ccc(N=Nc2ccccc2C(=O)OCC(=O)N2CCCC2)cc1	HCV inhibitor inconclusive
CCOC(=O)c1cnc(-c2ccccc2)nc1-c1ccccc1	Marburg entry inh inconclusive, HCMV inh -102
COc1ccccc1N1CCN(c2nnc(-c3ccc(F)cc3)c3ccccc23)CC1	FMDV inh 20µM
CCC(C)Sc1cccc(-c2nc3ccc(Cl)cn3c2NCc2ccccc2)c1 (centres undefined)	none (no result: Marburg entry inh, Lassa entry inh, HCMV inh)

Assay outcomes (PubChem BioAssay)
